# Results as given in article PMC7862700, “An all-to-all approach to the identification of sequence-specific readers for epigenetic DNA modifications on cytosine”.
# Key:
# Experiment in all cases: DAPPL (digital affinity profiling via proximity ligation, sequencing); 10 mM Tris-HCl pH 7.5, 50 mM NaCl, 1 mM DTT, 4% glycerol, room temperature, 30 min; GST-TFs on glutathione beads, 16-mer random dsDNA library, 0.1% formaldehyde crosslink after washing; high values mean tight binding
# FEV = target: T1, FEV (Homo sapiens, UniProt Q99581 1-238); details: protein: recombinant; tags: N-terminal GST; dsDNA, one strand shown
# T1 sequence: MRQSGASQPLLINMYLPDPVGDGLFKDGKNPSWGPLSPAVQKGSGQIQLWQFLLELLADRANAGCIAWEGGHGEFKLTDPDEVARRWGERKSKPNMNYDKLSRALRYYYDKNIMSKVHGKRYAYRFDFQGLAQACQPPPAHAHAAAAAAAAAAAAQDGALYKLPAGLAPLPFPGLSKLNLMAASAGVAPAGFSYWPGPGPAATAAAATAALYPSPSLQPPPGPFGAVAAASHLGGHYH
# Method in brief: (§1)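 Yeast served to express human transcription factors as GST fusions, which were then captured on glutathione beads and labelled with DNA barcodes. Pooled with a tag-only sample, they were incubated with 200 nmole of a 16-mer random double-stranded DNA library for 30 min at room temperature in Tris/NaCl/DTT/glycerol buffer, washed, crosslinked with 0.1% formaldehyde, ligated by proximity, amplified by PCR and sequenced. Dividing each hexamer's read frequency for a factor by its frequency for the tag-only sample gives the binding signal.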
# ETV5 = ETV5 (Homo sapiens, UniProt P41161 1-510); details: protein: recombinant; tags: N-terminal GST; dsDNA, one strand shown
# ETV5, sequence (P41161 whole entry): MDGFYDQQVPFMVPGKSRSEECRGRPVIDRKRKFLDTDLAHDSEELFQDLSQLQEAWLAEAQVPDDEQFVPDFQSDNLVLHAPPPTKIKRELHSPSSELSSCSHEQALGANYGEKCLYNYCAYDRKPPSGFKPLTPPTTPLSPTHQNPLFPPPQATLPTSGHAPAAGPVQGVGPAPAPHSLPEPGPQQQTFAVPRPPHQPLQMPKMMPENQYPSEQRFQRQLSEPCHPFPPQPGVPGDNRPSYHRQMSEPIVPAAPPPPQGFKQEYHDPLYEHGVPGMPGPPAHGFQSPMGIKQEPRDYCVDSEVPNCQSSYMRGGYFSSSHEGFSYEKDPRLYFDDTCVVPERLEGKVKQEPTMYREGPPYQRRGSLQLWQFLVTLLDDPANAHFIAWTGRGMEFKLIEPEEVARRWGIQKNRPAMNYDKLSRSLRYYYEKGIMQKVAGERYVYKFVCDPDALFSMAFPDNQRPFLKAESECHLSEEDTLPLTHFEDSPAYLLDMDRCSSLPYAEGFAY
# Method in brief: as §1
# HSF1 = HSF1 (Homo sapiens, UniProt Q00613 1-529); details: protein: recombinant; tags: N-terminal GST; chain copies: 3; dsDNA, one strand shown
# HSF1, sequence (Q00613 whole entry): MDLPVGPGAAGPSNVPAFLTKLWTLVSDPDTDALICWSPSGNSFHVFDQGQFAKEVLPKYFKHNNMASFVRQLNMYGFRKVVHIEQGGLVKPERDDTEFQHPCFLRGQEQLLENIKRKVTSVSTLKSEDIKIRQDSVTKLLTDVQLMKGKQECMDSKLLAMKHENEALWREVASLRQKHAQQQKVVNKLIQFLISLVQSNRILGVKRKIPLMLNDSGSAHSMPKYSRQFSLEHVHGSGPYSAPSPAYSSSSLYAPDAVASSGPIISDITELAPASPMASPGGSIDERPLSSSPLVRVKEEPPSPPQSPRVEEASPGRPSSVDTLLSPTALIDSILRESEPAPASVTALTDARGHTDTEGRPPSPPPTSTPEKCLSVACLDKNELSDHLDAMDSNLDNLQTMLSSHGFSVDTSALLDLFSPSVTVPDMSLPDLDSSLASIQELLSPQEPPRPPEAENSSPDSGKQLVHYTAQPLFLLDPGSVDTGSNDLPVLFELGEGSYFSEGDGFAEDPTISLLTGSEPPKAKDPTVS
# Method in brief: as §1
# SPIC = target: T2, SPIC (Homo sapiens, UniProt Q8N5J4 1-248); details: protein: recombinant; tags: N-terminal GST; dsDNA, one strand shown
# T2 sequence: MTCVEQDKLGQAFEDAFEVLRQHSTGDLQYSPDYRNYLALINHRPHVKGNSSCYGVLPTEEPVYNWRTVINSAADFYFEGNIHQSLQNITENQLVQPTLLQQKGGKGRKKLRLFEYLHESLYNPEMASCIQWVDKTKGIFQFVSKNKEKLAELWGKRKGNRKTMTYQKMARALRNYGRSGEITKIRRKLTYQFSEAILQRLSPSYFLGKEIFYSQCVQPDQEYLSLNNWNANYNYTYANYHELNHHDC
# Method in brief: as §1
# ELF4 = ELF4 (Homo sapiens, UniProt Q99607 1-663); details: protein: recombinant; tags: N-terminal GST; dsDNA, one strand shown
# ELF4, sequence (Q99607 whole entry): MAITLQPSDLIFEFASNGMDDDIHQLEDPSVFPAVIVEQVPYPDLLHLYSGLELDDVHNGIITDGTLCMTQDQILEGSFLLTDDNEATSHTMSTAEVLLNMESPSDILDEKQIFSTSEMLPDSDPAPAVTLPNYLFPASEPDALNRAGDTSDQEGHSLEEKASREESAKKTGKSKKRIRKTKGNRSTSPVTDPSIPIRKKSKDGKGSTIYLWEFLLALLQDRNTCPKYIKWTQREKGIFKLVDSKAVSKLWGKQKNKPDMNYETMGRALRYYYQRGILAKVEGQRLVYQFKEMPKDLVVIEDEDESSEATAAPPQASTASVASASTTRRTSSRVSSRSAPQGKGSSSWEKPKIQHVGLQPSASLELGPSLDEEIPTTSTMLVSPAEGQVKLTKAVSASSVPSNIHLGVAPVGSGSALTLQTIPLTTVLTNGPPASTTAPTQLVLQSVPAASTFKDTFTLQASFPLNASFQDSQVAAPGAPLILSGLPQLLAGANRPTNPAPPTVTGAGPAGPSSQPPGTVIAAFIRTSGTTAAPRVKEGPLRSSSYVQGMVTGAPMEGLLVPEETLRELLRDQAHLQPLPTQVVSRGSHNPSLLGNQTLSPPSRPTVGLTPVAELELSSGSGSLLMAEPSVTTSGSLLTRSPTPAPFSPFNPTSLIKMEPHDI
# Method in brief: as §1
# ELK4 = target: T3, ELK4 (Homo sapiens, UniProt P28324-2 1-405); details: protein: recombinant; tags: N-terminal GST; dsDNA, one strand shown
# T3 sequence: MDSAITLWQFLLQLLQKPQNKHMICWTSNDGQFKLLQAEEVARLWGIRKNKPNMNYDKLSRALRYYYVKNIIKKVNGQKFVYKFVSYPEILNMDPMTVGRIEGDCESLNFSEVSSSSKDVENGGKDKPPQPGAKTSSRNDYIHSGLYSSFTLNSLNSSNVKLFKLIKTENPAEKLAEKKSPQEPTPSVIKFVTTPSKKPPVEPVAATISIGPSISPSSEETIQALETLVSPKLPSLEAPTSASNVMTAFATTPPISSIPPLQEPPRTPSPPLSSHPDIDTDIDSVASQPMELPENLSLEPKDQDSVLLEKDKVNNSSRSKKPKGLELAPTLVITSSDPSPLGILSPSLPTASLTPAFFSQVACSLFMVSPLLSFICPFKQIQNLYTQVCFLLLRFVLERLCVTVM
# Method in brief: as §1
# ETV2 = target: T4, ETV2 (Homo sapiens, UniProt O00321 1-342); details: protein: recombinant; tags: N-terminal GST; dsDNA, one strand shown
# T4 sequence: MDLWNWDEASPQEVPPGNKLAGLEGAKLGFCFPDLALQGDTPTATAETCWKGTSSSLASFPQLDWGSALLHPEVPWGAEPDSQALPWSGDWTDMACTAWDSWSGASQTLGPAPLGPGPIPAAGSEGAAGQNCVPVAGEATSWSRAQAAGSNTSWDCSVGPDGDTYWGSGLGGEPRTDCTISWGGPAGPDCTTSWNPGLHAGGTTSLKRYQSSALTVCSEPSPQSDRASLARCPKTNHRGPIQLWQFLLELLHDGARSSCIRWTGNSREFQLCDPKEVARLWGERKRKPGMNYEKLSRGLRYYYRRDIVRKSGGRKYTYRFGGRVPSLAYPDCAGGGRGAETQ
# Method in brief: as §1
# ELF3 = target: T5, ELF3 (Homo sapiens, UniProt P78545 1-371); details: protein: recombinant; tags: N-terminal GST; dsDNA, one strand shown
# T5 sequence: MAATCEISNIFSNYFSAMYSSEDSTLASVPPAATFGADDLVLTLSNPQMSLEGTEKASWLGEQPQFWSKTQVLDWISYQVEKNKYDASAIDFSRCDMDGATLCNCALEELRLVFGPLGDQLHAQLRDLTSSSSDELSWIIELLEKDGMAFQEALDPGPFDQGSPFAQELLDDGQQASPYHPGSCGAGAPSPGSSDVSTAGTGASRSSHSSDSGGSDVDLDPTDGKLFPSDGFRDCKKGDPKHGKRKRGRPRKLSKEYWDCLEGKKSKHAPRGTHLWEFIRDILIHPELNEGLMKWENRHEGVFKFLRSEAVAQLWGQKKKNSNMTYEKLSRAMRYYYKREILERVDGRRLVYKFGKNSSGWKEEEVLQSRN
# Method in brief: as §1
# CRX = CRX (Homo sapiens, UniProt O43186 1-299); details: protein: recombinant; tags: N-terminal GST; dsDNA, one strand shown
# CRX, sequence (O43186 whole entry): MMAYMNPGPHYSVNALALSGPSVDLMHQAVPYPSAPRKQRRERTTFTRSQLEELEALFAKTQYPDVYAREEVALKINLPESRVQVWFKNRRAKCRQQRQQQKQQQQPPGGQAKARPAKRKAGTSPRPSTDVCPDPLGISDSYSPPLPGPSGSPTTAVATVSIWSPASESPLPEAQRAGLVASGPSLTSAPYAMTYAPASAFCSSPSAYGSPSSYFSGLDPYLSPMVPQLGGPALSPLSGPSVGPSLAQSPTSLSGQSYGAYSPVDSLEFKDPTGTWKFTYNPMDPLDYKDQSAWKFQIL
# Method in brief: as §1
# ETV1 = ETV1 (Homo sapiens, UniProt P50549 1-477); details: protein: recombinant; tags: N-terminal GST; dsDNA, one strand shown
# ETV1, sequence (P50549 whole entry): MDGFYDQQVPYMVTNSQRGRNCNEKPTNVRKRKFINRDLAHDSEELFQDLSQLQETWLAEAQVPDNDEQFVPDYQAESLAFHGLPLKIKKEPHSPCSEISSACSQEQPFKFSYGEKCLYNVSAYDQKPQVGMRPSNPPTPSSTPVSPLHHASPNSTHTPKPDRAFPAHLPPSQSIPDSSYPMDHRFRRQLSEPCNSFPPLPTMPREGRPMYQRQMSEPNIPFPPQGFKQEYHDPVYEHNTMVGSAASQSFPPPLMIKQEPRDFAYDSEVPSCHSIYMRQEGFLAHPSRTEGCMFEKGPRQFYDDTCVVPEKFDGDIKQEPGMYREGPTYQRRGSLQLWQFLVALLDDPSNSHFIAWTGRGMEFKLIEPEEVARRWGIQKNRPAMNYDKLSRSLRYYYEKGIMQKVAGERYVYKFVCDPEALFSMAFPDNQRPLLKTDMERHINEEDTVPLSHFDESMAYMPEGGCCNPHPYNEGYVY
# Method in brief: as §1
# ERF = target: T6, ERF (Homo sapiens, UniProt P50548 1-548); details: protein: recombinant; tags: N-terminal GST; dsDNA, one strand shown
# T6 sequence: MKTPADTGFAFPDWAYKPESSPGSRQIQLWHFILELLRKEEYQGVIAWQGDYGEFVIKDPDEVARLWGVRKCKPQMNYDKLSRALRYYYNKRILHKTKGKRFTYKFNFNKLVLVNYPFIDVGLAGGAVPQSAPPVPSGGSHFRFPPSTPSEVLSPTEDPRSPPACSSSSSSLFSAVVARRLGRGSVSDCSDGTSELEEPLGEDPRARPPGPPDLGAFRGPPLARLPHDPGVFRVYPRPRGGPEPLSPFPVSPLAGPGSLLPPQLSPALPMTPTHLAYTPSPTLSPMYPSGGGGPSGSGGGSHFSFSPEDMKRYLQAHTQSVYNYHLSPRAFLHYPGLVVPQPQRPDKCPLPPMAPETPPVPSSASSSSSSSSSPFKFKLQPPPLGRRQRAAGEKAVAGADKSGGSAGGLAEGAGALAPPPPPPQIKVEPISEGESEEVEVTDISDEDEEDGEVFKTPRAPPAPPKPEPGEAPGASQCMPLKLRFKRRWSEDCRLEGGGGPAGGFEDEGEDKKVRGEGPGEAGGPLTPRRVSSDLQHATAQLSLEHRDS
# Method in brief: as §1
# ETV3L = target: T7, ETV3L (Homo sapiens, UniProt Q6ZN32 1-361); details: protein: recombinant; tags: N-terminal GST; dsDNA, one strand shown
# T7 sequence: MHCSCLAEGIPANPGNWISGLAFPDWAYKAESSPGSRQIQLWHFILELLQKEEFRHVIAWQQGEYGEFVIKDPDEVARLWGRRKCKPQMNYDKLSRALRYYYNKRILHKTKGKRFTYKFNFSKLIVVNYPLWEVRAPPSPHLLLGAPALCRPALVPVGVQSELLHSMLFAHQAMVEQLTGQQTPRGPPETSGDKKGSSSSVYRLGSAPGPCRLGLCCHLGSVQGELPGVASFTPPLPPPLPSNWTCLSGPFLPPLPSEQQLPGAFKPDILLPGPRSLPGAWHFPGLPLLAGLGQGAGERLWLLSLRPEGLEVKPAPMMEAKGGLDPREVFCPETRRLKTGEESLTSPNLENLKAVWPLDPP
# Method in brief: as §1
# ETS2 = target: T8, ETS2 (Homo sapiens, UniProt P15036 1-469); details: protein: recombinant; tags: N-terminal GST; dsDNA, one strand shown
# T8 sequence: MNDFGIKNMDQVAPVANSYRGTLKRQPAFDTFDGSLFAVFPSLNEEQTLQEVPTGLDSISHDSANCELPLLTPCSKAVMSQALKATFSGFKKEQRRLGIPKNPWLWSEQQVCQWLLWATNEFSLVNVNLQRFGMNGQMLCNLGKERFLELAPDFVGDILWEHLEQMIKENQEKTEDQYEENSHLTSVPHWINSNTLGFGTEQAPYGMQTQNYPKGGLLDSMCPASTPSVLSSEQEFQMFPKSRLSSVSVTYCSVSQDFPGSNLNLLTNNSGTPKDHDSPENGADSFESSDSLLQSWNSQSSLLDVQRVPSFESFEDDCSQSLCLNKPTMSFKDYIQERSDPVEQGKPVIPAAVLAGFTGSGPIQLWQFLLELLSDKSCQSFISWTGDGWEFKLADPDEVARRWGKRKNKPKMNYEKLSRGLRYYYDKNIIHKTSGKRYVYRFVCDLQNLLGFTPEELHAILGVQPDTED
# Method in brief: as §1
# SPDEF = target: T9, SPDEF (Homo sapiens, UniProt O95238 1-335); details: protein: recombinant; tags: N-terminal GST; dsDNA, one strand shown
# T9 sequence: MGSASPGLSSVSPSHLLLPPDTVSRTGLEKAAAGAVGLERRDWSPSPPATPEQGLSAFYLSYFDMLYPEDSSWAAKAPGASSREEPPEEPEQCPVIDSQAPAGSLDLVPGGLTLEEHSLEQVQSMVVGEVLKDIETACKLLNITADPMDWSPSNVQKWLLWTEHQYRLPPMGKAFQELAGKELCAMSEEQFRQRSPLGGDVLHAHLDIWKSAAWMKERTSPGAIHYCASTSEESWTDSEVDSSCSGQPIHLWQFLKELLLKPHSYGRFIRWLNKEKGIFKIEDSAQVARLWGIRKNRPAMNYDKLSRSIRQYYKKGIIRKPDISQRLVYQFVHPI
# Method in brief: as §1
# ETV7 = target: T10, ETV7 (Homo sapiens, UniProt Q9Y603 1-341); details: protein: recombinant; tags: N-terminal GST; dsDNA, one strand shown
# T10 sequence: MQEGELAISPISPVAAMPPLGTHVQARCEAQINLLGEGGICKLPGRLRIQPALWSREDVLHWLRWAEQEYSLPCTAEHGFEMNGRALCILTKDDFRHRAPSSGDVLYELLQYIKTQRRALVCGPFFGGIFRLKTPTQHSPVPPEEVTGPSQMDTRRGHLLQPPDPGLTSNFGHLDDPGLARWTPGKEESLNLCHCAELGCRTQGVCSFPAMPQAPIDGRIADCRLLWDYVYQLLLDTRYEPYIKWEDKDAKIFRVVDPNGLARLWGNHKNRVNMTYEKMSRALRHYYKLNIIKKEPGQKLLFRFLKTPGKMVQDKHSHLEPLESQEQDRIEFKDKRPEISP
# Method in brief: as §1
# ELF5 = target: T11, ELF5 (Homo sapiens, UniProt Q9UKW6-2 1-255); details: protein: recombinant; tags: N-terminal GST; dsDNA, one strand shown
# T11 sequence: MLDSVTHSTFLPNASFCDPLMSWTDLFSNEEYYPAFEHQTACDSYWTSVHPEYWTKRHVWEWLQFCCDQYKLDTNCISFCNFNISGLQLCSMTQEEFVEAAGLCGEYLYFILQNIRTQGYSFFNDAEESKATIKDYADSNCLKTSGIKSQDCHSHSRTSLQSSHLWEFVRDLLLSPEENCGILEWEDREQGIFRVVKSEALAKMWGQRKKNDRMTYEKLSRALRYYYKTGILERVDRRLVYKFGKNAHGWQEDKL
# Method in brief: as §1
# ETV3 = target: T12, ETV3 (Homo sapiens, UniProt P41162-2 1-143); details: protein: recombinant; tags: N-terminal GST; dsDNA, one strand shown
# T12 sequence: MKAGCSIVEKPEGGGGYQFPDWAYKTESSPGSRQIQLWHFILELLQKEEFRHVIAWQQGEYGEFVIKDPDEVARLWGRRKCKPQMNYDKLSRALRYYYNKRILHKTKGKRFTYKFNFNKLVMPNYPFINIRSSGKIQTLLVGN
# Method in brief: as §1
# ETV6 = ETV6 (Homo sapiens, UniProt P41212 1-452); details: protein: recombinant; tags: N-terminal GST; dsDNA, one strand shown
# ETV6, sequence (P41212 whole entry): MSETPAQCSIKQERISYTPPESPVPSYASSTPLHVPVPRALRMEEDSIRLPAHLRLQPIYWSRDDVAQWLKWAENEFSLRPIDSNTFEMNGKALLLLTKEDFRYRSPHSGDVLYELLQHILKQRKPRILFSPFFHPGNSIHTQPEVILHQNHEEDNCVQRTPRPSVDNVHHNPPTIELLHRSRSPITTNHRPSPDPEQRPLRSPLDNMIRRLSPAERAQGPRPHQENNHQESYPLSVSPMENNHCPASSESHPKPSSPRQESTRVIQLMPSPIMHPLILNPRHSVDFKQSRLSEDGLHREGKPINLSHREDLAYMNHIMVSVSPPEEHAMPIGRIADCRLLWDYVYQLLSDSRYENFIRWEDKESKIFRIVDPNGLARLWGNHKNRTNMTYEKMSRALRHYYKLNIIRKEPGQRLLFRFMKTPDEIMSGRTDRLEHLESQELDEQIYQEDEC
# Method in brief: as §1
sequence,measurement,setting,value
CCGACT,binding signal,FEV,"1.52 fold enrichment (6-mer frequency, TF over GST control)"
same,binding signal,ETV5,"1.44 fold enrichment (6-mer frequency, TF over GST control)"
same,binding signal,HSF1,"1.29 fold enrichment (6-mer frequency, TF over GST control)"
same,binding signal,SPIC,"1.53 fold enrichment (6-mer frequency, TF over GST control)"
same,binding signal,ELF4,"1.52 fold enrichment (6-mer frequency, TF over GST control)"
same,binding signal,ELK4,"1.56 fold enrichment (6-mer frequency, TF over GST control)"
same,binding signal,ETV2,"1.46 fold enrichment (6-mer frequency, TF over GST control)"
same,binding signal,ELF3,"1.55 fold enrichment (6-mer frequency, TF over GST control)"
same,binding signal,CRX,"1.45 fold enrichment (6-mer frequency, TF over GST control)"
same,binding signal,ETV1,"1.6 fold enrichment (6-mer frequency, TF over GST control)"
same,binding signal,ERF,"1.5 fold enrichment (6-mer frequency, TF over GST control)"
same,binding signal,ETV3L,"1.6 fold enrichment (6-mer frequency, TF over GST control)"
same,binding signal,ETS2,"1.54 fold enrichment (6-mer frequency, TF over GST control)"
same,binding signal,SPDEF,"1.45 fold enrichment (6-mer frequency, TF over GST control)"
same,binding signal,ETV7,"1.32 fold enrichment (6-mer frequency, TF over GST control)"
same,binding signal,ELF5,"1.41 fold enrichment (6-mer frequency, TF over GST control)"
same,binding signal,ETV3,"1.34 fold enrichment (6-mer frequency, TF over GST control)"
same,binding signal,ETV6,"1.51 fold enrichment (6-mer frequency, TF over GST control)"
